Our source for the outcome and AC50 values is PubChem BioAssay (EPA / NIEHS).

Assay [1] addresses Myc proto-oncogene protein (Homo sapiens) (UniProt P01106). In words: ATG_Myc_CIS: Attagene CIS-FACTORIAL HepG2 Assay for human Myelocytomatosis (Myc) Proto-Oncogene Transcription Factor (AID 2282990). The note with it: HepG2, Attagene cis-reporter transcription factor activity; actives raise or lower the signal. The procedure, abridged:
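Read-out: fluorescent reporter mRNA fragments resolved by capillary electrophoresis after RT-PCR. Human HepG2 liver cells carried transfected cis-element reporter units and were dosed for 24 h. Gain or loss of signal fitted relative to DMSO baseline.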

Assay [2] is described as follows: ATG_NRF2_ARE_CIS: Attagene CIS-FACTORIAL HepG2 Assay for human Nuclear Factor Erythroid 2 Related Factor 2 (NFR2) response to Antioxidant Response Elements (ARE) (AID 2282992).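 On AC50: reporter mRNA level measured by RT-PCR and capillary electrophoresis fluorescence.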 Particulars: HepG2 Attagene ARE/NRF2 reporter, transcription factor activity; actives raise or lower the signal. Summed up: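 Transient MRTU transfection of HepG2; 24 h compound exposure; TriZol RNA, RT with oligo(dT), PCR, 6-FAM primer extension, HpaI cut, CE. Bidirectional fit vs DMSO.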

Assay [3] is described as follows: ATG_Oct_MLP_CIS: Attagene CIS-FACTORIAL HepG2 Assay for human Octamer-Binding Transcription Factor (Oct) (AID 2282993). Particulars: HepG2 Attagene cis-factorial Oct reporter, mRNA; actives raise or lower the signal. The procedure, abridged: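 Readout is reporter transcript level from RT-PCR with fluorescent primer extension and capillary electrophoresis, fitted in both directions against DMSO. Transfected HepG2 reporter units report endogenous factor activity after 24 h dosing.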

Assay [4] is described as follows: BSK_3C_uPAR: BioMAP Diversity Plus: 3C Assay for Urokinase-type plasminogen activator receptor (uPAR) Biomarker Activity (AID 2282998). The note with it: BioMAP 3C HUVEC, uPAR biomarker ELISA; actives raise or lower the signal. Summed up: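 Cell-surface uPAR on HUVEC (3C system) read by ELISA at 24 h post-treatment, with DMSO as baseline and fitting in both directions. Parallel cultures stained with SRB to flag overt cytotoxicity.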

Assay [5] can be described thus: BSK_3C_VCAM1: BioMAP Diversity Plus: 3C Assay for Vascular cell adhesion molecule 1 (VCAM1) Biomarker Activity (AID 2282999). The note with it: BioMAP 3C HUVEC, VCAM1 ELISA, cytokine-stimulated; actives raise or lower the signal. The procedure, abridged:
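Human umbilical vein endothelial cells (3C system), biomarker read by ELISA 24 h after dosing; bidirectional fit against DMSO baseline. Cytotoxicity tracked by SRB total-protein staining in parallel cultures at biomarker time.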

A short description of assay [6]: BSK_4H_Eotaxin3: BioMAP Diversity Plus: 4H Assay for Eotaxin 3 Biomarker Activity (AID 2283000).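 On outcome: CCL26 protein level quantified by ELISA in parallel with SRB cytotoxicity check.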 Particulars: primary human endothelial cells (HUVEC); actives raise or lower the signal. Summed up: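 ELISA quantitation of CCL26 (Eotaxin-3) protein from chemically dosed human vascular endothelial cells at 24 h; increases and decreases both scored relative to DMSO-treated baseline.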

Assay [7] concerns the target human Peroxisome Proliferator-activated Receptor alpha (PPARa), PPARA (gene 5465) (UniProt Q07869). The experiment in a line: ATG_PPARa_TRANS: Attagene TRANS-FACTORIAL HepG2 Assay for human Peroxisome Proliferator-activated Receptor alpha (PPARa) (AID 2283001; active means hit-call score of the fitted dose curve at least 0.9, where 1 is the maximum). The procedure, abridged: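 HepG2 cells transiently transfected with multiplexed GAL4-UAS reporters driven by exogenous chimeric NR-Gal4 proteins; reporter mRNA measured after 24 h dosing. Read-out by RT-PCR, 6-FAM labelling, HpaI digestion and capillary electrophoresis; gain of signal versus DMSO.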

Assay [8] concerns the target human Peroxisome Proliferator-activated Receptor delta (PPARd), PPARD (gene 5467) (UniProt Q03181). In words: ATG_PPARd_TRANS: Attagene TRANS-FACTORIAL HepG2 Assay for human Peroxisome Proliferator-activated Receptor delta (PPARd) (AID 2283002; active means hit-call score of the fitted dose curve at least 0.9, where 1 is the maximum). Summed up:
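Read-out: reporter mRNA induction, quantified by fluorescent RT-PCR products resolved by capillary electrophoresis. Human HepG2 liver cells carried transiently transfected Gal4-UAS reporter constructs with chimeric NR-Gal4 fusions. Cells were dosed for 24 h; DMSO served as baseline.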

Read-out in assay [9]: Intercellular Adhesion Molecule 1 (ICAM1), ICAM1 (gene 3383)
The experiment in a line: BSK_3C_ICAM1: BioMAP Diversity Plus: 3C Assay for Intercellular Adhesion Molecule 1 (ICAM1) Biomarker Activity (AID 2283003). Particulars: primary human endothelial cells (HUVEC); actives raise or lower the signal. The procedure, abridged:
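ICAM-1 levels measured by ELISA after HUVEC cultures in the 3C system had been dosed for 24 h. Gain or loss of signal relative to DMSO was fitted in both directions.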

Assay [10] addresses human Retinoic Acid Receptor beta (RARb), RARB (gene 5915) (UniProt P10826). The experiment in a line: ATG_RARb_TRANS: Attagene TRANS-FACTORIAL HepG2 Assay for human Retinoic Acid Receptor beta (AID 2283004; active means hit-call score of the fitted dose curve at least 0.9, where 1 is the maximum). Summed up: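 Fluorescent capillary-electrophoresis detection of GAL4-UAS reporter mRNA defines the endpoint, with induction over DMSO-treated wells scored as activity. Transiently transfected human hepatoma HepG2 cells expressing exogenous NR–Gal4 proteins are exposed to test chemicals for 24 h.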

For assay [11], the target named is Retinoic acid receptor alpha (Homo sapiens) (UniProt P10276). In words: ATG_RARa_TRANS: Attagene TRANS-FACTORIAL HepG2 Assay for human Retinoic Acid Receptor alpha (RARa) (AID 2283005; active means hit-call score of the fitted dose curve at least 0.9, where 1 is the maximum). The procedure, abridged:
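HepG2 transiently transfected with multiplex GAL4-UAS reporter units including a human RARa–GAL4 chimera; 24 h compound exposure. Reporter mRNA quantified by RT-PCR, 6-FAM labeling and capillary electrophoresis; gain of signal versus DMSO.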

Assay [12] in a line: BSK_3C_Proliferation: Cell Proliferation Assessment in the BioMAP Diversity Plus: 3C Assay (AID 2283006).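 On AC50: potency may reflect either rise or fall in cell number versus DMSO.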 Particulars: primary human endothelial cells (HUVEC). Summed up: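 Read-out is total protein by SRB absorbance at 560 nm, taken as a proxy for relative cell number. Primary human umbilical vein endothelium cultured below confluence was dosed for 48 h, TCA-fixed and SRB-stained; curves were fitted bidirectionally versus DMSO.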

Assay [13] deals with Peroxisome proliferator-activated receptor gamma (Homo sapiens) (UniProt P37231). The experiment in a line: ATG_PPARg_TRANS: Attagene TRANS-FACTORIAL HepG2 Assay for human Peroxisome Proliferator-activated Receptor-gamma (PPARg) (AID 2283007; active means hit-call score of the fitted dose curve at least 0.9, where 1 is the maximum). Summed up:
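Chimeric NR-Gal4 transactivation is measured in transiently transfected HepG2 cells by reporter mRNA induction at 24 h. Detection uses RT-PCR with fluorescent labelling and capillary electrophoresis; DMSO defines baseline.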

Assay [14] concerns the target Nuclear receptor subfamily 1 group I member 2 (Homo sapiens) (UniProt O75469). The experiment in a line: ATG_PXR_TRANS: Attagene TRANS-FACTORIAL HepG2 Assay for human Pregnane X Receptor (PXR) (AID 2283008; active means hit-call score of the fitted dose curve at least 0.9, where 1 is the maximum). The procedure, abridged:
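Read-out is fluorescence of labelled reporter cDNA fragments separated by capillary electrophoresis after RT-PCR and HpaI digestion. Source: HepG2 cells carrying PXR-GAL4/UAS reporter constructs, treated 24 h; activity fitted upward relative to DMSO.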

Assay [15] concerns the target human Retinoic Acid Receptor gamma (RARg), RARG (gene 5916) (UniProt P13631). In words: ATG_RARg_TRANS: Attagene TRANS-FACTORIAL HepG2 Assay for human Retinoic Acid Receptor gamma (RARg) (AID 2283009; active means hit-call score of the fitted dose curve at least 0.9, where 1 is the maximum). Summed up:
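Transient transfection of HepG2 with multi-reporter constructs, then 24 h chemical treatment. Total RNA isolated, reverse-transcribed, PCR-amplified, fluorescently labelled and resolved by capillary electrophoresis; activity scored as mRNA induction versus DMSO.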

The target in assay [16] is Cellular tumor antigen p53 (Homo sapiens) (UniProt P04637). In words: ATG_p53_CIS: Attagene CIS-FACTORIAL HepG2 Assay for human p53 Transcription Factor (AID 2282994). The note with it: HepG2 p53 cis-element reporter, Attagene mRNA; actives raise or lower the signal. Summed up: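 HepG2, transient MRTU transfection (cis promoter elements, endogenous TFs); 24 h dosing; RNA isolation, RT-PCR, 6-FAM primer extension, HpaI digest, CE fluorescence; bidirectional fit vs DMSO.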
Cellular tumor antigen p53 (Homo sapiens), sequence (P04637 whole entry, looked up): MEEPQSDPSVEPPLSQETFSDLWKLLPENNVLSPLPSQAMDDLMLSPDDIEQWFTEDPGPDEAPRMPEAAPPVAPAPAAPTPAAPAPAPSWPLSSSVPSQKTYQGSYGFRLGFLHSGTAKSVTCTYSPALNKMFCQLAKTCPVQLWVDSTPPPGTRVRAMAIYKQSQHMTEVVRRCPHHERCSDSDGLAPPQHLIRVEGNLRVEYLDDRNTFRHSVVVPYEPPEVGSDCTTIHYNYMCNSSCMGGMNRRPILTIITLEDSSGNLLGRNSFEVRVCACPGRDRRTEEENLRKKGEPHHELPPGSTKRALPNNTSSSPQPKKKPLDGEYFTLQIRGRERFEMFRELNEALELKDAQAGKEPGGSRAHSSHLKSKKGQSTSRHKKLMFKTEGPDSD

Assay [17] has as its target human RAR-related Orphan Receptor beta (RORb), RORB (gene 6096) (UniProt Q92753). The experiment in a line: ATG_RORb_TRANS: Attagene TRANS-FACTORIAL HepG2 Assay for human RAR-related Orphan Receptor beta (RORb) (AID 2283010; active means hit-call score of the fitted dose curve at least 0.9, where 1 is the maximum). Summed up: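 Readout is reporter-gene mRNA induction, detected as fluorescence after RT-PCR and capillary electrophoresis, fitted for gain of signal against DMSO controls. Transiently transfected HepG2 liver cells carrying GAL4-UAS reporter constructs were treated for 24 hours.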

In assay [18] the target is human RAR-related Orphan Receptor gamma (RORg), RORC (gene 6097) (UniProt P51449). In words: ATG_RORg_TRANS: Attagene TRANS-FACTORIAL HepG2 Assay for human RAR-related Orphan Receptor gamma (RORg) (AID 2283011; active means hit-call score of the fitted dose curve at least 0.9, where 1 is the maximum). Summed up:
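Chimeric RORg-Gal4 transactivation in transfected HepG2; 24 h exposure; RT-PCR/capillary electrophoresis readout of reporter mRNA, DMSO baseline.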

A short description of assay [19]: BSK_3C_TissueFactor: BioMAP Diversity Plus: 3C Assay for Tissue Factor Biomarker Activity (AID 2282997). Particulars: BioMAP 3C HUVEC, tissue factor biomarker readout; actives raise or lower the signal. The procedure, abridged: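 Endothelial monolayers (human umbilical vein, primary) are dosed, incubated 24 h, and assayed for Tissue Factor by ELISA; DMSO serves as negative control for bidirectional fitting.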

Records with an inconclusive call do not appear. The source made the active and inactive calls. How the source made its calls, unless noted: active means hit-call score of the fitted dose curve at least 0.9, where 1 is the maximum; inactive means score below 0.9.

human RAR-related Orphan Receptor beta (RORb), RORB (gene 6096), sequence (Q92753 whole entry, looked up, the tested form may be a part): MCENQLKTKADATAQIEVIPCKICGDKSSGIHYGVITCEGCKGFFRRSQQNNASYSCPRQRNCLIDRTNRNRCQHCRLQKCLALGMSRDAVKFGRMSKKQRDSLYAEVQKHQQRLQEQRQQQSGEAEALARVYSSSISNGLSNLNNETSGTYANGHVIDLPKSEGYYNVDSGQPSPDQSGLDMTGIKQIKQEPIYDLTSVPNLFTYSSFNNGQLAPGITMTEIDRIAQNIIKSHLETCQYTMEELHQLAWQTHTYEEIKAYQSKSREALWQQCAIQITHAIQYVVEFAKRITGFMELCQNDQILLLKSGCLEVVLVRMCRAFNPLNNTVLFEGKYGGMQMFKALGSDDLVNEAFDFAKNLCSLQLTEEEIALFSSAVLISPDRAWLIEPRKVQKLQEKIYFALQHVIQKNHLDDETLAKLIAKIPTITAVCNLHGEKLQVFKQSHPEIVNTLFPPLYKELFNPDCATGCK
Retinoic acid receptor alpha (Homo sapiens), sequence (P10276 whole entry, looked up, the tested form may be a part): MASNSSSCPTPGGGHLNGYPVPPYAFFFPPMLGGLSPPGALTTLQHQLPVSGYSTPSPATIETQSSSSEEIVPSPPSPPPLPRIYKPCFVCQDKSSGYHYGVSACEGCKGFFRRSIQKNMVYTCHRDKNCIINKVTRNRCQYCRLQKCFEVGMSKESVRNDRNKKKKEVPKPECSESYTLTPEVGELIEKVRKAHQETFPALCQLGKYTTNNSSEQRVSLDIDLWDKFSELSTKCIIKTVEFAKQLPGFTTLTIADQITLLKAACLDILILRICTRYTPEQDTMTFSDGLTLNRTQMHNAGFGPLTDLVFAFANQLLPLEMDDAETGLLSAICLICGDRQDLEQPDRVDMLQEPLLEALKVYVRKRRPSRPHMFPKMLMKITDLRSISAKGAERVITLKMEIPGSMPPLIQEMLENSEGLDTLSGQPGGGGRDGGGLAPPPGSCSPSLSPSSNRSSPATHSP
Myc proto-oncogene protein (Homo sapiens), sequence (P01106 whole entry, looked up, the tested form may be a part): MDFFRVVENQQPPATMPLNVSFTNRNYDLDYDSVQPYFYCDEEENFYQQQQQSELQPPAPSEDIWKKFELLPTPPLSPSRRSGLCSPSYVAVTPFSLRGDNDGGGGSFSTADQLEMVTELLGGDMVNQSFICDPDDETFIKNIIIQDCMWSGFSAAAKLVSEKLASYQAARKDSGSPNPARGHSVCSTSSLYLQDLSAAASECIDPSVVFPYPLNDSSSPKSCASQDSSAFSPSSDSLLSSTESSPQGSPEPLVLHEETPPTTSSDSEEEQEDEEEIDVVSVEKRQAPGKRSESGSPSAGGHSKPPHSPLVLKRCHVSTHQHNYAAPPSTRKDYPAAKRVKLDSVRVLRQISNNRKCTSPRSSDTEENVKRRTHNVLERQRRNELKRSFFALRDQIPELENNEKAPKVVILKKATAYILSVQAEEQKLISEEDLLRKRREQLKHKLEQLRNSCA
human Retinoic Acid Receptor gamma (RARg), RARG (gene 5916), sequence (P13631 whole entry, looked up): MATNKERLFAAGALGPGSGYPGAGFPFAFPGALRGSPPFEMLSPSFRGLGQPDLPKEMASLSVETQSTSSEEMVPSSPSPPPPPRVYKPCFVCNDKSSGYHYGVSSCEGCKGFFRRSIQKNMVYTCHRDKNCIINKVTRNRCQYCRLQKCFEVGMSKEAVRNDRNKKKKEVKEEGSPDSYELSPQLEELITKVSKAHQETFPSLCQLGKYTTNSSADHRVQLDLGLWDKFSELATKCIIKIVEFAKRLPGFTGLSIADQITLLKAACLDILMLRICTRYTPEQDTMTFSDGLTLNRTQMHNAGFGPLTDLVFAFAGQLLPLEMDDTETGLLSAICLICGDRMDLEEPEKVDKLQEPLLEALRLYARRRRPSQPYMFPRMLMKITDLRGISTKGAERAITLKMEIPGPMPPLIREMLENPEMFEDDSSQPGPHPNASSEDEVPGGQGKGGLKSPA
human RAR-related Orphan Receptor gamma (RORg), RORC (gene 6097), sequence (P51449 whole entry, looked up, the tested form may be a part): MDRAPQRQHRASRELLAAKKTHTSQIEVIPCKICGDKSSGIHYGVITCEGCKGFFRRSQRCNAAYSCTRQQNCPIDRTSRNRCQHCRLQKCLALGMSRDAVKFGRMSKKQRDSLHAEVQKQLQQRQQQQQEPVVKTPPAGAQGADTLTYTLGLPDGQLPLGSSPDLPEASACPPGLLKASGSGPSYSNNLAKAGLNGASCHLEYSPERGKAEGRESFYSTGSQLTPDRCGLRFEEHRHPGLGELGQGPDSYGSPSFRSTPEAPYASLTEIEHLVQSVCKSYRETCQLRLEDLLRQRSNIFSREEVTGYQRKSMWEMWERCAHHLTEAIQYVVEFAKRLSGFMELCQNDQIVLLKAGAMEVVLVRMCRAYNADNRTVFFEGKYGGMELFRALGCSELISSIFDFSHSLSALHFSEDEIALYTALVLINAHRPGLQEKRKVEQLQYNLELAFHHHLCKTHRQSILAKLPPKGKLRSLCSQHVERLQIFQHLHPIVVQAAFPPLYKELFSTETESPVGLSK
Peroxisome proliferator-activated receptor gamma (Homo sapiens), sequence (P37231 whole entry, looked up, the tested form may be a part): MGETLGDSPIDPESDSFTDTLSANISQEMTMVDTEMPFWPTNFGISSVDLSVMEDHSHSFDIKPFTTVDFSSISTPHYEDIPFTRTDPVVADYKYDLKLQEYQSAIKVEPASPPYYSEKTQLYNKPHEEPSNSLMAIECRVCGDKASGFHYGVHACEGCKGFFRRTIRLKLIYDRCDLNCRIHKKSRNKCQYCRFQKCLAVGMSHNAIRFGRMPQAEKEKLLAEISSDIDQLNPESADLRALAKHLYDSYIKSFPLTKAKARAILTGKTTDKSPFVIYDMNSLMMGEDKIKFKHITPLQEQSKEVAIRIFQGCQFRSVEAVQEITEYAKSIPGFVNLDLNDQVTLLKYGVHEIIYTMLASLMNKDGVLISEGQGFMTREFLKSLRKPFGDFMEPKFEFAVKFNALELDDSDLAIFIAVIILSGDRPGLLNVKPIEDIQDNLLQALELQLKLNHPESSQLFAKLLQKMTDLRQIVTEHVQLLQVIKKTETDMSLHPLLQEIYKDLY
human Retinoic Acid Receptor beta (RARb), RARB (gene 5915), sequence (P10826 whole entry, looked up, the tested form may be a part): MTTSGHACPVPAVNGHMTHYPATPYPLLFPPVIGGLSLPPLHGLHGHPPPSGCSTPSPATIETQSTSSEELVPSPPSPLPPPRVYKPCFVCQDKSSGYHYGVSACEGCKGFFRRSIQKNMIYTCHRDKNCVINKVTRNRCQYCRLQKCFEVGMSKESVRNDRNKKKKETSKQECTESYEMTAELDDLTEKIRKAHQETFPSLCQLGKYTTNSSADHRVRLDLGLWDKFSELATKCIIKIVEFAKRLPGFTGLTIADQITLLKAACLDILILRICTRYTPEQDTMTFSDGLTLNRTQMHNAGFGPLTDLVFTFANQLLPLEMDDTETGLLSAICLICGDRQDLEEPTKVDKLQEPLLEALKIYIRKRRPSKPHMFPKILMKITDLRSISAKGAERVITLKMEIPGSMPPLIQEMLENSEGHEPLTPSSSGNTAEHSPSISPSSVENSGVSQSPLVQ
Nuclear receptor subfamily 1 group I member 2 (Homo sapiens), sequence (O75469 whole entry, looked up, the tested form may be a part): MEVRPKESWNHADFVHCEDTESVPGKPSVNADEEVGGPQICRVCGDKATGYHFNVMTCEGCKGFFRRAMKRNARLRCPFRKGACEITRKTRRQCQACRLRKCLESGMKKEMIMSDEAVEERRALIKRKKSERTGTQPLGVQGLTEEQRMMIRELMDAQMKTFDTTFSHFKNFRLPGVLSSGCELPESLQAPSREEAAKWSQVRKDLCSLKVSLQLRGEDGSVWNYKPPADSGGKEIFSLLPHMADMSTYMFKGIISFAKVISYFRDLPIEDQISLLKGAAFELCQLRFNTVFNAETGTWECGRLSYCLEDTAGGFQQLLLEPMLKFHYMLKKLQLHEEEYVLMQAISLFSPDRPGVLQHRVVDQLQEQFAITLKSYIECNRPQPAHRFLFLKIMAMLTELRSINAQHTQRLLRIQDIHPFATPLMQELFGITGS
human Peroxisome Proliferator-activated Receptor alpha (PPARa), PPARA (gene 5465), sequence (Q07869 whole entry, looked up, the tested form may be a part): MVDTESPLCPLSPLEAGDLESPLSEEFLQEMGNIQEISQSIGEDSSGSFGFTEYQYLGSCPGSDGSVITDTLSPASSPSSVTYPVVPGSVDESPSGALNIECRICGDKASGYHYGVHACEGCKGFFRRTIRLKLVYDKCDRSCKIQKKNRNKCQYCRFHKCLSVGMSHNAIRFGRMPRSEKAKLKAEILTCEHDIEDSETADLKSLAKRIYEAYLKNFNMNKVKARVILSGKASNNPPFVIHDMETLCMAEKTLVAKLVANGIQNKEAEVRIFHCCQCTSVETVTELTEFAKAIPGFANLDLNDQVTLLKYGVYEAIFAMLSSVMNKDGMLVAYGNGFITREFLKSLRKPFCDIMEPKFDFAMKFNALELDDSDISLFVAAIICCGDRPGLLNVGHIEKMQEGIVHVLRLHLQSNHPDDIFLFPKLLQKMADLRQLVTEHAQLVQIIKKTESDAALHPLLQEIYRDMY

Take `COc1c(Cl)ccc(Cl)c1C(=O)O`: the compound was classed as inactive in assay [1], in assay [2], in [3], in assay [4], in assay [5] and in [6]. Further, the outcome in assay [7], in assay [8], in assay [9], in assay [10], in assay [11] and in assay [12] was inactive. Also, the call in assay [13], in [14] and in [15] was inactive.

Take `Oc1ccc(C(c2ccc(O)cc2)C(Cl)(Cl)Cl)cc1`: the result in assay [1], in assay [2], in assay [3], in [16], in [7] and in [13] was inactive. Further, the compound was classed as inactive in [14], in assay [17] and in [18]. The AC50 in assay [4] is 31.5 µM (active); in [5] it was 30.3 µM (active); in assay [6] it was 31.4 µM (active); in [9] it was 27.6 µM (active); in assay [12], 19.8 µM (active).

Take `CCCN(CCC)C(=O)SCC`: the result in assay [1], in assay [2], in assay [3], in assay [16], in assay [4] and in [5] was inactive. Further, the result in assay [6], in assay [7], in assay [9], in assay [12], in assay [13] and in assay [14] was inactive. Moreover, the outcome in assay [17] and in assay [18] was inactive.

Regarding `C=CCOC(Cn1ccnc1)c1ccc(Cl)cc1Cl` (configuration not stated), the AC50 in assay [1] was 75.3 µM (active); in [2], 5.64 µM (active); in [3], 3.55 µM (active); in assay [12] it was 21.5 µM (active); in assay [13], 71.7 µM (active). The result in [16], in [19], in [4], in assay [5], in [6] and in assay [7] was inactive. Further, the call in [8], in [9], in assay [14] and in [18] was inactive.

With `CCCCCOC(=O)COc1cc(N2C(=O)C3=C(CCCC3)C2=O)c(F)cc1Cl`, the call in assay [1], in assay [3], in assay [19], in assay [4], in assay [6] and in assay [7] was inactive. Also, the result in assay [9], in [10], in [11], in [13], in assay [14] and in assay [17] was inactive. The compound was called inactive in [18]. The figures for the AC50 in [2], in [5] and in assay [12] were 20.7 µM (active), 26.5 µM (active) and 14.3 µM (active), respectively.

For the compound `CCOC(=O)COc1cc(-n2ncc(C(F)(F)F)c(C)c2=O)c(F)cc1Cl`, the outcome in [1], in assay [2], in assay [3], in [16], in assay [4] and in [5] was inactive. Moreover, the result in [6], in assay [7], in [9], in assay [10], in assay [11] and in assay [12] was inactive. Moreover, the compound was called inactive in assay [13], in [14], in assay [15] and in [18].

Turning to `CCCOC(=O)NCCCN(C)C`, the result in assay [1], in [2], in assay [3], in [16], in assay [4] and in assay [5] was inactive. In addition, the outcome in [6], in [7], in assay [9], in assay [10], in [11] and in assay [12] was inactive. In addition, in assay [13], the compound was called inactive.

Regarding `CCOC(=O)C(C)Oc1ccc(Oc2cnc3cc(Cl)ccc3n2)cc1` (configuration not stated), the call in [1], in assay [2], in assay [3], in assay [4], in [5] and in assay [6] was inactive. Further, the outcome in assay [7], in assay [9], in assay [12], in assay [13], in [14] and in assay [15] was inactive. For the same compound, the call in assay [17] and in [18] was inactive.
